# Bioassay records: PubChem BioAssay, National Center for Advancing Translational Sciences (NCATS)
# This is a sample that favours compounds with a hit; in the whole collection about 0.59% have one here.
# Vif-A3F inh: qHTS for Inhibitors of Vif-A3F Interactions: qHTS. HeLa A3F-eYFP + Vif (tagged APOBEC3F with the HIV-1 protein that degrades it), YFP fluorescence increase. Potency, µM (top dose mostly 46.1 µM), without a hit: at the top dose activity, negative = active. 390,000 tested, 0.2% active. AID 602313, 2012; note: potency is the fitted concentration of half-maximal effect; % of control where 0% means no effect; nearly all actives have a fitted effect of over 65% in size
#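 HeLa cells stably expressing A3F-eYFP plus Vif, plated and incubated overnight at 37 deg C, then exposed to compounds overnight at 37 deg C. Blocked degradation read as raised yellow fluorescence (Ex 488/Em 500-530).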
# PTHR1 agonist: qHTS for PTHR1 Agonists: Primary Screen; HEK293 GP2 PTHR1 cells, GloSensor cAMP luminescence, 1 h; AID 743266, 2014; Parathyroid hormone/parathyroid hormone-related peptide receptor (Homo sapiens), Q03431; 410,000 tested, 0.075% active; Potency, µM (highest dose often 115 µM), inactives show at the highest dose activation, usual class: activators; note: potency is the fitted concentration of half-maximal effect; nearly all actives have a fitted effect of over 55% in size
# Target sequence (Q03431 whole entry, looked up): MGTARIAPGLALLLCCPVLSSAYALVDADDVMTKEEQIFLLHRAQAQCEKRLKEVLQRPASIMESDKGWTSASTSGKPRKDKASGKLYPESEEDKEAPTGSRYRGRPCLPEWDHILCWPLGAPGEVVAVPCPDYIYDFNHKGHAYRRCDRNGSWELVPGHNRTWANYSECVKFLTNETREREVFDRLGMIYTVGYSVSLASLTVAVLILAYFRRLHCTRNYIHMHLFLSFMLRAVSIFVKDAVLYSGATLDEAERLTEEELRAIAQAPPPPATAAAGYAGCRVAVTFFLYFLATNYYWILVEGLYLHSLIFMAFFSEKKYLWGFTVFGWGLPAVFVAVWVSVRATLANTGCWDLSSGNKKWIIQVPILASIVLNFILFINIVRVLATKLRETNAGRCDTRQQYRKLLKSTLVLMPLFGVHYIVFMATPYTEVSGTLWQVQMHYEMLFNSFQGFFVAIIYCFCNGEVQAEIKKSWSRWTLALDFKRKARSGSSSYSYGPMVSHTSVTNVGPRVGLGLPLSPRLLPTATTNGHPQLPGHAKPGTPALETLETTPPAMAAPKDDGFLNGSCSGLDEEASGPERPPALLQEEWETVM
#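 HEK-293-derived GP2 cells expressing PTHR1 and a GloSensor cAMP reporter, 3,000/well, plated overnight, given luciferin plus IBMX (each 0.5 mM as added) for 1 h at 37 °C, then compound for 1 h at 37 °C. Luminescence was read after 15 min at room temperature.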
# PINK1 modulator: A Quantitative High throughput Screen to Identify Chemical Modulators of PINK1 Expression | AID 624263, 2012 | PINK1 immunofluorescence, high-content cytometry, 24 h | Potency, µM (series often up to 76.6 µM), without a hit: at the top dose activation (PINK1 increase), hits mostly activators | 410,000 tested, 0.2% active; active = well fitted activation curve with a large enough effect; inconclusive = small, poorly fitted or top-dose-only effect; cell line not stated here; note: potency is the fitted concentration of half-maximal effect; % of control where 0% means no effect; nearly all actives have a fitted effect of over 65% in size
#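 Decision-based qHTS: stable cells, 24 h exposure to five compound concentrations, CCCP as control. Fixed cells stained for PINK1 plus nuclear, mitochondrial and cell markers, cytometer read.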
# Vif-A3G inh: qHTS for Inhibitors of Vif-A3G Interactions: qHTS | DNA dC->dU-editing enzyme APOBEC-3G (Homo sapiens), Q9HC16 | HeLa A3G-eYFP + Vif (tagged APOBEC3G with the HIV-1 protein that degrades it), YFP fluorescence, overnight | Potency, µM (highest dose often 46.1 µM), for the others: top-dose activity, negative = active, actives largely listed as inhibitors | 410,000 tested, 0.076% active | AID 602310, 2012; note: potency is the fitted concentration of half-maximal effect; % is set by controls: 0 for no effect and ±100 for the full control effect; nearly all actives have a fitted effect of over 60% in size
#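 HeLa cells stably expressing Vif and C-terminally eYFP-tagged A3G, seeded overnight at 37 deg C, then exposed to compound by pintool overnight at 37 deg C. Rise in yellow fluorescence (Ex 488/Em 500-530, Acumen) marks blocked Vif-driven A3G degradation.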
# IDH1 R132H inh: qHTS for Inhibitors of mutant isocitrate dehydrogenase 1 (IDH1): qHTS; Isocitrate dehydrogenase [NADP] cytoplasmic (Homo sapiens), O75874; IDH1-R132H enzyme, NADPH consumption, diaphorase/resazurin fluorescence; Potency, µM (highest dose often 76.6 µM), inactives show top-dose activity change, negative = inhibition, actives largely listed as inhibitors; 390,000 tested, 0.093% active; AID 602179, 2012; note: potency is the fitted concentration of half-maximal effect; % is set by controls: 0 for no effect and ±100 for the full control effect; nearly all actives have a fitted effect of over 65% in size
#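 IDH1-R132H (0.5 ug/mL) preincubated 30 min with compound, then NADPH (0.016 mM) and alpha-KG (2 mM) added; 80 min at RT, pH 7.5. Remaining NADPH coupled via diaphorase/resazurin to fluorescence (540/590 nm); concentration-response curves normalized to no-enzyme control.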
# LDHA inh: qHTS assay for inhibitors of human lactate dehydrogenase | 480,000 tested, 0.15% active | purified LDHA, NADH/diaphorase-resazurin fluorescence; active compounds read low | L-lactate dehydrogenase A chain (Homo sapiens), P00338 | activity change, % (values are at about 110 or 230 µM) | AID 1347041, 2019; in the data active = activity change below about -30%; inconclusive = mostly about -25% to -30%;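 note: plate controls were DMSO wells for no effect and wells without enzyme for full effect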
#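 Enzyme activity of human lactate dehydrogenase 5 (2 nM; 0.06 mM NADH, 0.2 mM pyruvate, 5 min, RT) is measured via a resazurin/diaphorase fluorescence readout of residual NADH.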
# The depositor's hits bear a star; i = inactive; ? = inconclusive; nt = not tested or not shown; ! = repeats disagree; [ ] = dose if it differs, or a comment. Unless noted, calls come from the whole dose curve; as a rule, active = well fitted curve in the direction sought with a large enough effect; inconclusive = small, poorly fitted or top-dose-only effect, or another doubt; inactive = no such curve, though single readings can be large; an effect the other way counts as inactive or inconclusive.
SMILES,Vif-A3F inh,PTHR1 agonist,PINK1 modulator,Vif-A3G inh,IDH1 R132H inh,LDHA inh
O=C(OCc1ccccc1)N1CCC2CC1c1cc(/C=C/CCCSc3ncccn3)ccc12 (stereo not drawn),-3%,-52%,0%,1%,-13%,-34*
CCOC(=O)c1sc(=S)n(C)c1NC(=O)c1cccc(Br)c1,-12%,-44%,40µM*,0%,-3%,-5
FC(F)C(F)(F)Oc1cccc(Nc2nccn3c(-c4ccc5ccccc5c4)cnc23)c1,nt,-73%,0%,-3%,nt,-79*
O=C(NCc1cccs1)c1cc(-c2ccncc2)nc2ccccc12,nt,nt,nt,nt,nt,-3
O=C(COc1ccc(Br)cc1)Nc1ccc(C(=O)Nc2ccccc2C(=O)O)cc1,7%,-35%,0%,-1%,6%,-32*
CN(C)c1ccc(C(=O)NNC(=O)c2ccc(Cl)cc2)cc1,7%,i,-1%,-2%,-5%,-48*
CCOc1cc(/C=C2/C(=N)N3C(=NC2=O)SN=C3S(C)(=O)=O)ccc1OC(=O)c1ccco1,13µM*,?,0%,-7%,1%,-1
CSc1ccc(Cl)c(C(=O)Oc2ccc(C)c(C)c2)c1,nt,nt,nt,nt,nt,2
CCc1nnc(N/N=C/c2ccc(N3CCC(C)CC3)c([N+](=O)[O-])c2)n1N,-10%,-23%,11%,0%,17%,37
O=C(CSc1nc2ccccc2s1)Nc1cccc(C(F)(F)F)c1,nt,nt,nt,nt,nt,-30*
CC1CC(C)(C)N(C(=O)CN2C(=O)c3ccccc3C2=O)c2ccccc21 (stereo not drawn),1%,i,nt,1%,2%,-6
CC(C)NC(=O)C(C)n1cnc2c1c(=O)n(C)c(=O)n2C (stereo not drawn),nt,nt,nt,nt,nt,1
CC(=O)Nc1ccc(NC(=O)C(C)OC(=O)c2ccccc2NS(=O)(=O)c2cccs2)cc1 (stereo not drawn),-11%,i,0%,-5%,18%,-3
O=C(O)c1ccc(Cl)c(S(=O)(=O)Nc2ccccc2C(=O)Nc2ccc(Cl)cc2)c1,7%,-7%,0%,?,-7%,-38*
O=C(Nc1cccc(Cl)c1)c1cc(N=Nc2ccc([N+](=O)[O-])cc2Cl)ccc1O,-8%,-45%,?,3%,-1%,-46*
COc1cc(SC)ccc1C(=O)OC(C(=O)c1ccccc1)c1ccccc1 (stereo not drawn),nt,nt,nt,nt,nt,-33*
Cc1ccccc1NC(=O)c1sc2nc3c(c(-c4ccco4)c2c1N)CCC3,?,-9%[57.5 µM],6%,13µM*,1%,4
C#CCOc1ccccc1CNc1ccccc1,-14%,i,7%,1%,5%,-4
COc1cc(/C=C(\C#N)c2nc3ccc(C)cc3[nH]2)ccc1OC(C)C,25µM*,-14%,19%,-32%,16%,7
NC(=S)N/N=C/c1cccc(Cl)c1Cl,nt,nt,nt,nt,nt,3
O=C1/C(=C\c2cc([N+](=O)[O-])ccc2O)SC(=S)N1Cc1ccc(Cl)cc1,13µM*,-46%,14µM*,?,-13%,-9
CCOc1cc(/C=C2/SC(=S)N(CC3CCCO3)C2=O)ccc1O (stereo not drawn),22µM*,-8%,-2%,-15%,-5%,-6
Cc1cc(/C=C2\SC(=S)N(C)C2=O)c(C)n1-c1ccc(O)cc1,25µM*,-31%,?,?,-3%,0
O=C(Nc1ccc(F)cc1)Nc1ccc2snnc2c1,-5%,-72%,32µM*,-1%,14%,1
CCOC(=O)COc1ccc2c(=O)c(-c3ccc(OC)c(OC)c3)c(C(=O)OCC)oc2c1,1%,-3%,2%,1%,12%,-1
SMILES,Vif-A3F inh,PTHR1 agonist,PINK1 modulator,Vif-A3G inh,IDH1 R132H inh,LDHA inh
N#Cc1nc(-c2ccccc2F)oc1NCCCN1CCOCC1,nt,nt,nt,nt,nt,0
COC(=O)c1[nH]c2c(c1C(=O)OC)CCc1ccccc1-2,8.9µM*,-27%,2%,-10%,7%,10
CN(CC(=O)Nc1cc2[nH]c(=O)[nH]c2cc1Br)Cc1ccccc1N1CCCCC1,nt,nt,nt,nt,nt,6
O=C1C(Nc2ccccc2)=C(N2CCCCC2)C(=O)c2ccccc21,1%,-10%[57.5 µM],1%,-26%,0%,23
O=C(CSc1ncnc2ccccc12)Nc1cc(C(F)(F)F)cc(C(F)(F)F)c1,nt,nt,nt,nt,nt,15
COc1ccc(Oc2coc3cc(OC(=O)c4cccc(Cl)c4)ccc3c2=O)cc1,nt,nt,nt,nt,nt,8
CSc1ccc(CCNC(=O)c2noc(C)c2Cn2nc(C)cc2C)cc1,nt,nt,nt,nt,nt,0
CC(=O)/C(N=Nc1cc(C)ccc1O)=C(\C)O,25µM*,10%,5%,?,9%,18
O=C(Nc1ccc(N2CCOCC2)cc1)c1cccc2ccccc12,-2%,i,9%,10µM*,1%,2
O=C(Nc1cccc(Cl)c1)c1cnc2ccccc2n1,nt,nt,nt,nt,nt,1
C/C(=N\NC(=O)C1CCCCC1)c1ccc2ccccc2c1,nt,nt,nt,nt,nt,-7
Cc1cc(C(=O)OCC(=O)NCC(C)C)c2ccccc2n1,nt,nt,nt,nt,nt,0
CCOCCn1c(CC)nc2ccccc21,-5%,i,0%,-1%,-1%,-11
C=CCOC(=O)Nc1snnc1C,-2%,-6%,-2%,5%,-5%,-4
Cc1c(CC(=O)O)c(=O)oc2cc3occ(-c4ccc(F)cc4)c3cc12,7%,-27%,-2%,1%,-3%,-42*
c1ccc(-c2ccccc2OCCCN2CCOCC2)cc1,-14%,i,-1%,1%,5%,-30*
CN(C)c1ccc(/C=C/c2nc3ccccc3c(=O)n2CCO)cc1,13µM*,-1%,-1%,11µM*,-10%,-6
CCn1c(SCC(=O)N2CCc3ccccc32)nnc1-c1ccncc1,3%,-23%[57.5 µM],-1%,2%,10%,-39*
CCNc1ccc(Br)cc(C(=O)/C=C/c2ccccc2Cl)c1=O,?,-23%[57.5 µM],-2%[38.3 µM],10µM*,10%,24
CC(C)(C)NC(=O)CSc1ncc(-c2cccc(Br)c2)o1,nt,nt,nt,nt,nt,-19
O=S(=O)(Nc1nc2ccccc2nc1Nc1cccc(S(=O)(=O)N2CCCCC2)c1)c1ccccc1,10µM*,-40%,25µM*,?,-3%,-2
COC(=O)c1ccc(Nc2c([N+](=O)[O-])ccc3nonc23)cc1,25µM*,-20%,14µM*,?,3%,-4
